This passage reports cell viability results from the supplement of paper PMC10600219.

Where “and” joins values, the source holds several entries; their conditions need not be identical. Equal entries are not always repeated. Structures can show the parent of a compound that is named as a salt. The full ranking holds about 2,800 compounds; the median of “cell viability relative to vehicle” is about 1.1, and the lowest 2% start at about 0.19. Only a selection was taken, and the lowest values are over-represented in it overall.

The test relates to NCI-H2228 parental. The test is described as follows: cell viability relative to vehicle (fraction of vehicle); NCI-H2228 is an ALK-positive lung cancer line and DTP means drug-tolerant persister; higher = less growth inhibition. The settings on record: 100 nM; treatment time 6 days. An outline of the steps: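 Values give cell viability as a fraction of vehicle-treated cells. Parental and drug-tolerant persister NCI-H2228 cells (persisters made with 1000 nM of a targeted drug for 13 days) were exposed in 384-well plates to the 3114-agent TargetMol anti-cancer compound library at 100 nM, with DMSO as vehicle. ATP was then read after 6 days by the CellTiter-Glo 3D Cell Viability Assay.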
Consider `CN1CCc2c(c3ccccc3n2Cc2ccc(C(=O)NO)cc2)C1` [Tubastatin A HCl], for which the cell viability stood at 1.02. As for `Cn1cc(CNCC2CCN(c3ncc(C(=O)NO)cn3)CC2)c2ccccc21` [Quisinostat], the cell viability came out at 0.159.

For `Cn1cc(C[C@@H](N)C(=O)O)c2ccccc21` [Indoximod], the cell viability came to 1.11. On to `CCCN1CCN(c2ccc(C(=O)NC3(C(=O)NCC#N)CCCCC3)cc2)CC1` [Balicatib], for which the cell viability was 1.07.

`CC(C)=CCC[C@](C)(O)[C@H]1CC[C@]2(C)[C@@H]1[C@H](O)C[C@@H]1[C@@]3(C)CC[C@H](O)C(C)(C)[C@@H]3[C@@H](O[C@@H]3O[C@H](CO)[C@@H](O)[C@H](O)[C@H]3O[C@@H]3O[C@@H](C)[C@H](O)[C@@H](O)[C@H]3O)C[C@]12C` [Ginsenoside Rg2]: the cell viability was 1.15. Regarding `CCCCCCCCOC(=O)c1cc(O)c(O)c(O)c1` [Octyl gallate], the cell viability turned out to be 1.03.

`CC[C@@](C)(Nc1ccnc(-c2c[nH]c3ncccc23)n1)C(=O)NCC(F)(F)F` [Decernotinib]: the cell viability stood at 1.12.

On to `COc1cc2ncnc(Nc3cccc(Cl)c3)c2cc1OC`, for which the cell viability was 0.877. Regarding `O=C(Nc1cccc(Cl)c1)Nc1ncc(CCNc2ncnc3ccsc23)s1` [SNS-314 Mesylate], the cell viability is 0.126. With `COc1cc(/C=C/C(=O)OC[C@H]2O[C@H](O[C@]3(CO)O[C@H](CO)[C@@H](O)[C@@H]3OC(=O)/C=C/c3cc(OC)c(O)c(OC)c3)[C@H](O)[C@@H](O)[C@@H]2O)cc(OC)c1O` [3,6'-Disinapoyl sucrose], the cell viability turned out to be 0.963.

Regarding `Fc1ccc(-n2cc(CCCCN3CCC4(CC3)OCc3ccccc34)c3ccccc32)cc1` [Siramesine hydrochloride], the cell viability is 1.13.

`COc1cccc(-c2cc(F)ccc2[C@H]2Cc3nc(N)nc(C)c3C(=O)N2)n1`: the cell viability was found to be 0.171.

Regarding `COc1ccc(-c2cc3c(C)nc(N)nc3n([C@H]3CC[C@H](OCCO)CC3)c2=O)cn1`, the cell viability was determined as 0.485. Take `Oc1ccc(-c2cc(=S)ss2)cc1` [Desmethylanethol trithione]: the cell viability worked out at 1.03. For `Cc1cc(C#N)c(N)s1` [2-Amino-5-methyl-3-thiophenecarbonitrile], the cell viability stood at 0.811. As to `COCCNc1cc(NC(=O)N2CCCc3cc(CN4CCN(C)CC4=O)c(C=O)nc32)ncc1C#N` [Roblitinib], the cell viability was 1.13. As to `COc1ccc2[nH]c(C(=O)c3ccccc3)cc2c1`, the cell viability was 0.197. In the case of `O=C(CCCCCCNC(=O)c1cnc(N(c2ccccc2)c2ccccc2Cl)nc1)NO` [Citarinostat], the cell viability is 1.03. Regarding `CC(C)c1cc(-c2n[nH]c(=O)n2-c2ccc3c(ccn3C)c2)c(O)cc1O` [Ganetespib], the cell viability turned out to be 0.118. As for `CC[C@@]1(O)C(=O)OCc2c1cc1n(c2=O)Cc2cc3c(CN(C)C)c(O)ccc3nc2-1` [Topotecan hydrochloride], the cell viability was found to be 0.0837.

For `CC[C@@]1(O)C(=O)OCc2c1cc1n(c2=O)Cc2cc3cc(O)ccc3nc2-1` [10-Hydroxycamptothecin], the cell viability was 0.0838. With `CCc1c2c(nc3ccc(OC(=O)N4CCC(N5CCCCC5)CC4)cc13)-c1cc3c(c(=O)n1C2)COC(=O)[C@]3(O)CC` [Irinotecan hydrochloride trihydrate], the cell viability is 1.11. With `CCc1c2c(nc3ccc(O)cc13)-c1cc3c(c(=O)n1C2)COC(=O)[C@]3(O)CC` the figure was 0.0693; with `CCc1c2c(nc3ccc(OC(=O)N4CCC(N5CCCCC5)CC4)cc13)-c1cc3c(c(=O)n1C2)COC(=O)[C@]3(O)CC` [Irinotecan], 0.939.

Regarding `CC[C@@]1(O)C(=O)OCc2c1cc1n(c2=O)Cc2cc3cc(O)ccc3nc2-1` [Hydroxy Camptothecine], the cell viability was found to be 0.0691. For the compound `CC(C)C(C(=O)O)N1C(=O)C(=Cc2ccc(Br)cc2)SC1=S` (stereo unspecified), the cell viability turned out to be 1.04. Then `COc1ccc(-c2oc3cc(O)cc(O)c3c(=O)c2O)cc1` [kaempferide], with 1.13; and `OC[C@H]1O[C@@H](Oc2cc(O)cc(/C=C/c3ccc(O[C@@H]4O[C@H](CO)[C@@H](O)[C@H](O)[C@H]4O)cc3O)c2)[C@H](O)[C@@H](O)[C@@H]1O` [Mulberroside A], with 1.07. As to `N[C@@H](CO)C(=O)O` [serine], the cell viability stood at 1.06. With `COc1ccc(C(=C2C(=O)Nc3ccccc32)c2ccc(OC)cc2)cc1`, the cell viability came out at 1.05. With `CN(C)C(=S)NN=C(c1ccccn1)c1ccccn1`, the cell viability worked out at 0.212. Then `C/C(=N\NC(=S)N1CCC1)c1ccccn1`, with 0.136; and `S=C(N/N=C1/CCCc2cccnc21)N1CCN(c2ccccn2)CC1`, with 1.09; and `COc1cc(OC)cc(C(=O)Nc2ccc(Cl)c(-c3nc4ccc(N(C)C)cc4[nH]3)c2)c1` [HhAntag], with 1.03. Regarding `NC(=O)c1ccc(OCCCN2CC3CCCC3C2)cc1` (stereo unspecified), the cell viability was 1.17. For the compound `COc1c(Nc2ncc(Cl)c(N[C@H]3[C@@H](C(N)=O)[C@@H]4C=C[C@H]3C4)n2)ccc2c1CC[C@@H](N1CCOCC1)CC2`, the cell viability came out at 0.799. As to `Cc1[nH]c2ccccc2c1CCNCc1ccc(/C=C/C(=O)NO)cc1` [Panobinostat], the cell viability was determined as 0.094. As to `CN(C)Cc1ccc(S(=O)(=O)n2ccc(/C=C/C(=O)NO)c2)cc1` [Resminostat hydrochloride], the cell viability turned out to be 1.02. On to `Cc1[nH]c2ccccc2c1CCNC(=O)c1cccs1`, for which the cell viability came to 1.06. In the case of `CC(C)c1cc2c(c(O)c1O)[C@@]13CCCC(C)(C)[C@@H]1C[C@@H]2OC3=O` [Carnosol], the cell viability is 1.04. `O=C1C=C2C=C[C@@H](O)[C@H](O)[C@H]2O1` [griffonilide]: the cell viability was found to be 1.11.

As to `N#CN=C(NCCCCCCOc1ccc(Cl)cc1)Nc1ccncc1`, the cell viability was found to be 0.0557. Take `N=C(NCCCCCCNC(=N)NC(=N)Nc1ccc(Cl)cc1)NC(=N)Nc1ccc(Cl)cc1` [Chlorhexidine hydrochloride]: the cell viability was determined as 0.965.

Turning to `N=C(NCCCCCCNC(=N)NC(=N)Nc1ccc(Cl)cc1)NC(=N)Nc1ccc(Cl)cc1` [Chlorhexidine], the cell viability was determined as 1.08. Turning to `CN1CCN(C(=O)C2C(C(=O)O)[C@H]3CC[C@@H]2O3)CC1` (stereo partly specified), the cell viability was determined as 0.955.

Turning to `O=C1CSc2ccccc2N1Cc1cccc(C(F)(F)F)c1`, the cell viability was determined as 1.04.

As to `OC[C@@H](O)[C@@H](O)[C@@H](O)[C@@H](O)CO` [Allitol], the cell viability came to 1.13.

As for `Cn1cc(-c2nc(N[C@@H]3CCCC[C@@H]3N)c(F)c3c2C(=O)NC3)cn1` [TAK-659 hydrochloride], the cell viability stood at 1.01. With `Nc1nc(Cl)nc2c1ncn2[C@H]1C[C@H](O)[C@@H](CO)O1` [Cladribine] the figure was 0.201; with `Nc1nc(Cl)nc2c1ncn2[C@@H]1O[C@H](CO)[C@@H](O)[C@@H]1F` [Clofarabine], 0.151; with `Nc1nc(F)nc2c1ncn2[C@@H]1O[C@H](CO)[C@@H](O)[C@@H]1O` [Fludarabine], 1.12. With `NS(=O)(=O)Oc1ccc2c3c(c(=O)oc2c1)CCCCC3` [Irosustat] the figure was 1.04; with `O=C(O)c1ccc(S(=O)(=O)NC2CCCCC2)cc1`, 0.986 and 1.12. `CC(C)c1cc(C(=O)N2Cc3ccc(CN4CCN(C)CC4)cc3C2)c(O)cc1O` [Onalespib]: the cell viability was 0.29. On to `C[C@@H](Oc1cc(-n2cnc3ccc(CN4CCN(C)CC4)cc32)sc1C(N)=O)c1ccccc1C(F)(F)F`, for which the cell viability worked out at 0.156. As to `COc1ccc(CC(C)(C)NC[C@H](O)c2cc(O)cc3c2OCC(=O)N3)cc1` [Olodaterol], the cell viability is 0.923. On to `Cc1ccc(/C=C2\CNC/C(=C\c3ccc(C)cc3)C2=O)cc1`, for which the cell viability was 1.06.

In the case of `c1ccc(CNc2ccccc2)cc1` [N-Phenylbenzylamine], the cell viability came to 1.16. As for `Cc1cc(O)c(-c2ccc(C(C)CN)cc2)c2c1[nH]c(=O)c1sccc12` (stereo unspecified), the cell viability was found to be 0.116. Take `COC(=O)c1ccc(O)c(OC)c1` [Methyl Vanillate]: the cell viability came to 1.18. In the case of `CCC(=O)N1CCN(c2ccc(-n3c(=O)ccc4cnc5ccc(-c6cnc7ccccc7c6)cc5c43)cc2C(F)(F)F)CC1` [Torin 1], the cell viability stood at 0.306. Regarding `COc1ccc(-c2ccc3ncc4c(c3c2)n(-c2ccc(N3CCNCC3)c(C(F)(F)F)c2)c(=O)n4C)cn1`, the cell viability stood at 0.172. `Cn1c(=O)n(-c2ccc(C(C)(C)C#N)cc2)c2c3cc(-c4cnc5ccccc5c4)ccc3ncc21` [Dactolisib]: the cell viability is 0.258. With `NC(=O)c1ccc2nc(-c3ccc(Oc4ccc(Cl)cc4)cc3)[nH]c2c1`, the cell viability worked out at 0.996. On to `Nc1ccc(Cl)cc1C(=O)O` [2-Amino-5-chlorobenzoic acid], for which the cell viability stood at 1.16. In the case of `Cc1nc(Nc2ncc(C(=O)Nc3c(C)cccc3Cl)s2)cc(N2CCN(CCO)CC2)n1` [Dasatinib monohydrate], the cell viability stood at 0.77. `Cc1nc(Nc2ncc(C(=O)Nc3c(C)cccc3Cl)s2)cc(N2CCN(CCO)CC2)n1` [Dasatinib]: the cell viability turned out to be 0.872.

As for `Cc1cc(Nc2cc(N3CCN(C)CC3)nc(/C=C/c3ccccc3)n2)n[nH]1`, the cell viability is 0.803. Then `Cc1cc(Nc2cc(N3CCN(C)CC3)nc(Sc3ccc(NC(=O)C4CC4)cc3)n2)n[nH]1` [Tozasertib], with 0.158; and `O=C(O)c1ccc(CN2C[C@@H]3C[C@H]2CN3Cc2ccc(Oc3ccc(-c4ncco4)cc3)cc2)cc1` [Acebilustat], with 1.05; and `CN1C(=O)C(C)(C)Oc2c(-c3cn(C)c(=O)c4[nH]ccc34)cc(S(C)(=O)=O)cc21`, with 0.935. Consider `C(=N\NC1=NCCN1)/c1c2ccccc2c(/C=N/NC2=NCCN2)c2ccccc12` [Bisantrene], for which the cell viability is 1.01.

As to `CC(C)=CCc1cc(-c2coc3cc(O)ccc3c2=O)ccc1O` [Neobavaisoflavone], the cell viability is 1.17.

Consider `CC(=O)NCCC(=O)O`, for which the cell viability worked out at 0.856. For `COc1cc(/C=C2/SC(=S)NC2=O)ccc1OCC(=O)O`, the cell viability turned out to be 1.1. For `CC[C@@H]1C(=O)N(C)c2cnc(Nc3ccc(C(=O)N[C@H]4CC[C@H](N5CCN(CC6CC6)CC5)CC4)cc3OC)nc2N1C(C)C` [Volasertib], the cell viability stood at 0.192.

`COc1cc(C(=O)N2CCC(N3CCN(C)CC3)CC2)ccc1Nc1ncc2c(n1)N(C)c1ccccc1C(=O)N2C`: the cell viability is 1.11. Then `CC[C@@H]1C(=O)N(C)c2cnc(Nc3ccc(C(=O)NC4CCN(C)CC4)cc3OC)nc2N1C1CCCC1`, with 0.167. As to `CCOc1cc(N2CCC(O)CC2)ccc1Nc1ncc2c(n1)N(C1CCCC1)CCC(=O)N2C`, the cell viability was determined as 1.15. With `CCOc1cc(C(=O)N2CCC(N3CCN(C)CC3)CC2)ccc1Nc1ncc2c(n1)N(C1CCCC1)c1ccccc1C(=O)N2C` the figure was 1.23; with `COc1cc(C(=O)NC2CCN(C)CC2)ccc1Nc1ncc2c(n1)N(C1CCCC1)CC(F)(F)C(=O)N2C`, 0.171.
